# In PubChem BioAssay (EPA / NIEHS):
# Results filed as inconclusive are left out. The source made the active and inactive calls. Rule for the calls, unless noted: active = hit-call score of the fitted dose curve at least 0.9, where 1 is the maximum; inconclusive = response in the unintended direction; inactive = score below 0.9.
# Legend:
# [1] = ATG_VDRE_CIS: Attagene CIS-FACTORIAL HepG2 Assay for human Vitamin D Receptor Element (VDRE) (AID 2282968; active = hit-call score of the fitted dose curve at least 0.9, where 1 is the maximum; inactive = score below 0.9); conditions: HepG2 VDRE cis-reporter transcription, actives raise or lower the signal
# Summary of the method: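 Measures endogenous factor activity through cis-element-driven reporter transcripts in transiently transfected HepG2. Cells are treated 24 h; reporter mRNA is quantified by RT-PCR and capillary electrophoresis; fitting is bidirectional.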
# [2] = target: Nuclear receptor subfamily 1 group I member 3 (Homo sapiens) (UniProt Q14994); experiment: ATG_CAR_TRANS: Attagene TRANS-FACTORIAL HepG2 Assay for human Constitutive Androstane Receptor (CAR) (AID 2282969); conditions: HepG2 Attagene TRANS-FACTORIAL CAR reporter;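 note: activators raise reporter mRNA above DMSO so AC50 marks induction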
# Summary of the method: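 Signal is reporter mRNA induction relative to DMSO, measured 24 h after dosing by RT-PCR with fluorescent primer extension and capillary electrophoresis. Human HepG2 liver cells carried transiently transfected chimeric NR-Gal4/GAL4-UAS reporter constructs.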
# [3] = target: Steroid hormone receptor ERR1 (Homo sapiens) (UniProt P11474); experiment: ATG_ERRa_TRANS: Attagene TRANS-FACTORIAL HepG2 Assay for human Estrogen-Related Receptor alpha (ERRa) (AID 2282971); conditions: HepG2 Attagene TRANS reporter, ERRa transactivation
# Summary of the method: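 Reporter transcripts from ERRa-Gal4 chimera activity measured in transiently transfected human HepG2 cells 24 hours after dosing, using RT-PCR with 6-FAM primer extension, HpaI digestion and capillary electrophoresis; DMSO is baseline.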
# [4] = target: X-box-binding protein 1 (Homo sapiens) (UniProt P17861); experiment: ATG_Xbp1_CIS: Attagene CIS-FACTORIAL HepG2 Assay for human X-box Binding Protein 1 (XBP1) (AID 2282972; active = hit-call score of the fitted dose curve at least 0.9, where 1 is the maximum; inactive = score below 0.9); conditions: HepG2 XBP1 cis-element reporter, Attagene multiplex; actives raise or lower the signal
# Summary of the method: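 Reporter transcripts were quantified by RT-PCR with fluorescent primer extension and capillary electrophoresis after 24 h chemical exposure. Cells: transiently transfected HepG2 carrying cis-regulated reporter constructs; data fitted bidirectionally relative to DMSO.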
# [5] = ATG_M_19_TRANS: Attagene TRANS-FACTORIAL HepG2 Assay for M19 Transcription Factor (Internal Marker) (AID 2282974); conditions: HepG2 Attagene TRANS-FACTORIAL M19 internal marker reporter
# Summary of the method: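 Gain-of-signal in reporter mRNA, relative to DMSO, was scored from capillary electrophoresis fluorescence. HepG2 cells carried transiently transfected multiple reporter transcription units and were incubated with test chemicals for 24 h.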
# [6] = target: Glucocorticoid receptor (Homo sapiens) (UniProt P04150); experiment: ATG_GR_TRANS: Attagene TRANS-FACTORIAL HepG2 Assay for human Glucocorticoid Receptor (GR) (AID 2282978); conditions: HepG2 Attagene TRANS GR reporter, mRNA transcription;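 note: activators score as hits since higher reporter transcript over DMSO is fitted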
# Summary of the method: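 HepG2 transient transfection, multiple reporter units, GAL4-UAS under NR-GAL4 chimera control. 24 h treatment. Reporter mRNA by RT-PCR/CE fluorescence, DMSO as negative control.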
# [7] = target: Hepatocyte nuclear factor 4-alpha (Homo sapiens) (UniProt P41235); experiment: ATG_HNF4a_TRANS: Attagene TRANS-FACTORIAL HepG2 Assay for human Hepatocyte Nuclear Factor 4 alpha (HNF4a) (AID 2282982); conditions: HepG2 HNF4a transactivation reporter, mRNA readout
# Summary of the method: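 Multiplexed reporter assay: transfected HepG2, 24 h exposure, total RNA → oligo(dT) RT → PCR → 6-FAM extension → HpaI digest → CE fluorescence. DMSO = negative control.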
# [8] = ATG_M_32_TRANS: Attagene TRANS-FACTORIAL HepG2 Assay for M32 Transcription Factor (Internal Marker) (AID 2282984); conditions: HepG2 Attagene TRANS M32 internal marker reporter;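 note: transcript level of a background control reporter unit measured by RT-PCR and capillary electrophoresis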
# Summary of the method: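 Cell-based TRANS-format assay in HepG2: exogenous chimeric GAL4 reporter units transiently expressed, compounds applied 24 h. Reporter mRNA detected by RT-PCR plus capillary electrophoresis; this readout is an internal background marker.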
# [9] = target: Nuclear receptor subfamily 4 group A member 2 (Homo sapiens) (UniProt P43354); experiment: ATG_NURR1_TRANS: Attagene TRANS-FACTORIAL HepG2 Assay for human Nuclear Receptor Related Protein 1 (NURR1) (AID 2282985); conditions: HepG2 Attagene TRANS reporter, mRNA readout
# Summary of the method: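 Measures transcriptional activation by an exogenous NR-Gal4 chimera in transfected HepG2 liver cells. After 24 h, reporter RNA is reverse-transcribed, amplified and resolved by capillary electrophoresis; DMSO defines baseline.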
# [10] = target: Transcriptional activator Myb (Homo sapiens) (UniProt P10242); experiment: ATG_Myb_CIS: Attagene CIS-FACTORIAL HepG2 Assay for human Myeloblastosis (Myb) Proto-Oncogene Transcription Factor (AID 2282986; active = hit-call score of the fitted dose curve at least 0.9, where 1 is the maximum; inactive = score below 0.9); conditions: HepG2 Attagene CIS-FACTORIAL Myb reporter transcription; actives raise or lower the signal
# Summary of the method: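 Multiplexed cis-reporter system in HepG2: transient transfection, 24 h treatment, mRNA readout by RT-PCR and capillary electrophoresis. Both increases and decreases are scored versus DMSO negative control.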
# [11] = target: Nuclear respiratory factor 1 (Homo sapiens) (UniProt Q16656); experiment: ATG_NRF1_CIS: Attagene CIS-FACTORIAL HepG2 Assay for human Nuclear Respiratory Factor 1 (NRF1) Orphan Gene (AID 2282987; active = hit-call score of the fitted dose curve at least 0.9, where 1 is the maximum; inactive = score below 0.9); conditions: HepG2 NRF1 cis-element reporter, Attagene multiplex; actives raise or lower the signal
# Summary of the method: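 Endogenous factor activity was captured via cis-element-driven reporter transcripts in HepG2 cells. Following 24 h chemical treatment, transcripts were quantified by RT-PCR and capillary electrophoresis.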
# [12] = ATG_NFI_CIS: Attagene CIS-FACTORIAL HepG2 Assay for human Nuclear Factor I (NFI) (AID 2282989; active = hit-call score of the fitted dose curve at least 0.9, where 1 is the maximum; inactive = score below 0.9); conditions: HepG2 cis-regulatory reporter, NFI response element transcription; actives raise or lower the signal
# Summary of the method: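 Read-out: reporter mRNA via RT-PCR plus capillary electrophoresis with fluorescence detection. Transiently transfected HepG2 (endogenous TF activity on cis promoters), 24 h compound exposure; gain or loss of signal fitted against DMSO.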
# [13] = ATG_GAL4_TRANS: Attagene TRANS-FACTORIAL HepG2 Assay for GAL4 (Internal Marker) (AID 2282976); conditions: HepG2 Attagene TRANS GAL4 internal marker reporter
# Summary of the method: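 In transfected human HepG2 liver cells dosed 24 h, GAL4 reporter mRNA serves as a baseline marker. Detection by RT-PCR with fluorescent capillary electrophoresis, activity fitted upward relative to DMSO.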
# [14] = target: Bile acid receptor (Homo sapiens) (UniProt Q96RI1); experiment: ATG_FXR_TRANS: Attagene TRANS-FACTORIAL HepG2 Assay for Farnesoid X Receptor (FXR) (AID 2282979); conditions: HepG2 Attagene TRANS FXR-GAL4 reporter transcription;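 note: hits raise reporter mRNA above DMSO so AC50 marks FXR activation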
# Summary of the method: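 Reporter transcripts from transfected HepG2 cells were measured 24 h after dosing, using RT-PCR with capillary electrophoresis of 6-FAM-labelled fragments. The read-out reflects activity of exogenous FXR-Gal4 chimera on GAL4-UAS units, with induction relative to DMSO.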
# [15] = target: Oxysterols receptor LXR-alpha (Homo sapiens) (UniProt Q13133); experiment: ATG_LXRa_TRANS: Attagene TRANS-FACTORIAL HepG2 Assay for human Liver X Receptor alpha (LXRa) (AID 2282980); conditions: HepG2 Attagene TRANS reporter, LXRa transactivation
# Summary of the method: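 Chemical-induced reporter mRNA measured by RT-PCR with fluorescent labelling and capillary electrophoresis after 24 h dosing of transiently transfected HepG2 cells expressing exogenous NR-Gal4 chimeras; increases scored against DMSO baseline.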
# [16] = target: Oxysterols receptor LXR-beta (Homo sapiens) (UniProt P55055); experiment: ATG_LXRb_TRANS: Attagene TRANS-FACTORIAL HepG2 Assay for human Liver X Receptor beta (LXRb) (AID 2282981); conditions: HepG2 Attagene TRANS GAL4-LXRb reporter, mRNA
# Summary of the method: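 After 24 h of chemical treatment, transfected HepG2 cells yield total RNA; reporter cDNA is PCR-amplified, FAM-labelled, HpaI-cut and run on capillary electrophoresis. Signal reflects chimeric LXRb-Gal4 activity on GAL4-UAS reporters.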
# [17] = ATG_M_06_TRANS: Attagene TRANS-FACTORIAL HepG2 Assay for M06 Transcription Factor (Internal Marker) (AID 2282983); conditions: HepG2 Attagene TRANS M06 internal marker reporter;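 note: reporter transcript level by RT-PCR then capillary electrophoresis fluorescence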
# Summary of the method: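 Background-control reporter readout: after 24 h chemical exposure of transiently transfected HepG2 (GAL4-UAS reporter units), mRNA quantified by RT-PCR with fluorescent labeling and capillary electrophoresis. Gain-of-signal fitting against DMSO baseline.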
# [18] = target: Estrogen receptor (Homo sapiens) (UniProt P03372); experiment: ATG_ERa_TRANS: Attagene TRANS-FACTORIAL HepG2 Assay for human Estrogen Receptor alpha (ERa) (AID 2282970); conditions: HepG2 Attagene TRANS ERa GAL4 reporter, mRNA
# Summary of the method: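 Reporter transcripts were measured 24 h after dosing by RT-PCR with fluorescent primer extension and capillary electrophoresis. The system is transiently transfected HepG2 expressing exogenous NR-Gal4 chimeras driving GAL4-UAS reporters; DMSO is the baseline.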
# [19] = target: Estrogen-related receptor gamma (Homo sapiens) (UniProt P62508); experiment: ATG_ERRg_TRANS: Attagene TRANS-FACTORIAL HepG2 Assay for human Estrogen-Related Receptor gamma (ERRg) (AID 2282977); conditions: HepG2 Attagene TRANS reporter, ERRg transactivation;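 note: hits increase reporter signal over DMSO so potencies reflect activators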
# Summary of the method: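 Readout: fluorescent reporter-mRNA fragments resolved by capillary electrophoresis after RT-PCR and HpaI cut. Cells: transiently transfected HepG2 carrying GAL4-UAS reporters driven by exogenous NR-Gal4 chimeras, dosed 24 h. Activity fitted upward relative to DMSO baseline.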
# Sequence of Nuclear respiratory factor 1 (Homo sapiens) (Q16656 whole entry, looked up): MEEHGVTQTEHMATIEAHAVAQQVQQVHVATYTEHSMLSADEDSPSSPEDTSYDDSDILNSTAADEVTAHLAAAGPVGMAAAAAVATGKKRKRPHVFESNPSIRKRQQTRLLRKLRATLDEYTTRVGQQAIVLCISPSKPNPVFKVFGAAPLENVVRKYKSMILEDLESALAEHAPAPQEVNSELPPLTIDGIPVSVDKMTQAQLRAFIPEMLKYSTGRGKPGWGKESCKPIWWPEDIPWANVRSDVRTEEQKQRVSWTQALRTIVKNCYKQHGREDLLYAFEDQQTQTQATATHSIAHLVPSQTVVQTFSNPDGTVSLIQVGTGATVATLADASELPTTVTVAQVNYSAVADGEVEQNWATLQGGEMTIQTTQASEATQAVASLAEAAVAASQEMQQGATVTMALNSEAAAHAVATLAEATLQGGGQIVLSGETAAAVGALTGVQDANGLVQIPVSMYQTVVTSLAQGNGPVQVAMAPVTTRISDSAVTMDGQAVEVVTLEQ
# Sequence of X-box-binding protein 1 (Homo sapiens) (P17861 whole entry, looked up): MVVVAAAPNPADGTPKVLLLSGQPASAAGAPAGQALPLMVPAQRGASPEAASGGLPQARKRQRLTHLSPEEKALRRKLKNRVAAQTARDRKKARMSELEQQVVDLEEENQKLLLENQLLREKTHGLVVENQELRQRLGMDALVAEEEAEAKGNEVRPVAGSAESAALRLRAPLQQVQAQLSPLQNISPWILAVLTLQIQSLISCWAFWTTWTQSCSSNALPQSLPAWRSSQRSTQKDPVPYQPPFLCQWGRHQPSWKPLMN
# Sequence of Hepatocyte nuclear factor 4-alpha (Homo sapiens) (P41235 whole entry, looked up): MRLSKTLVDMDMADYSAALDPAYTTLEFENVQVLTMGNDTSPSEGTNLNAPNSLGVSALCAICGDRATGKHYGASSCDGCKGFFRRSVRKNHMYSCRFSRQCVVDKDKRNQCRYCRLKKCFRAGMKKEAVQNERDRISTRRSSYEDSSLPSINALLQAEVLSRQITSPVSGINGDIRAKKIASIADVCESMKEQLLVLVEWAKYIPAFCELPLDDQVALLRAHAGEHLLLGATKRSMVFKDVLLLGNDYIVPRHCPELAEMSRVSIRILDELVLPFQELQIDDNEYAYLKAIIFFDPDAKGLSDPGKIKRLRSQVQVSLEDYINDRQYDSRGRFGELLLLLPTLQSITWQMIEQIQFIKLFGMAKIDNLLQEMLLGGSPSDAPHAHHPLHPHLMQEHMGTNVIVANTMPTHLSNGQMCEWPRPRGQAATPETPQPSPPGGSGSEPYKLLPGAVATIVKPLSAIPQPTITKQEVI
# Sequence of Glucocorticoid receptor (Homo sapiens) (P04150 whole entry, looked up, the tested form may be a part): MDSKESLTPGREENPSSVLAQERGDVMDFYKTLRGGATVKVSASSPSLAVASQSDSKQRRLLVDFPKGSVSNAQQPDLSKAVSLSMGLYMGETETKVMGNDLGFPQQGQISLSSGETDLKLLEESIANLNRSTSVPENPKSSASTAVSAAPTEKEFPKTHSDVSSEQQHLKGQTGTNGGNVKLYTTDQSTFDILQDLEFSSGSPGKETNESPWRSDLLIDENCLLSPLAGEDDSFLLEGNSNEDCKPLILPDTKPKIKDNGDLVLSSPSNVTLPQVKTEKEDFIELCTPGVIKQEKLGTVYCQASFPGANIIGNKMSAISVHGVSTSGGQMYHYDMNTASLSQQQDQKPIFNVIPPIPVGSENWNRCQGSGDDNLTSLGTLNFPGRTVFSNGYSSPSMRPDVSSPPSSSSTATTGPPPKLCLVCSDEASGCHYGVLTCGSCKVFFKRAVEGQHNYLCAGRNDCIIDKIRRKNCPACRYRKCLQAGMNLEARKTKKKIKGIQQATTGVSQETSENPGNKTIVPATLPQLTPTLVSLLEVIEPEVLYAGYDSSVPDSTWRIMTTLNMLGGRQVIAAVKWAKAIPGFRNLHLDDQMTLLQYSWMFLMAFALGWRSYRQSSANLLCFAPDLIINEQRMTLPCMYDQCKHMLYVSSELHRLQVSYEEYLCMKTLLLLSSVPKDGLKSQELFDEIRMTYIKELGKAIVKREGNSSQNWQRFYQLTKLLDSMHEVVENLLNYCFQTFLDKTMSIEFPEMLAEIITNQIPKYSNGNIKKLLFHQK
# Sequence of Estrogen-related receptor gamma (Homo sapiens) (P62508 whole entry, looked up, the tested form may be a part): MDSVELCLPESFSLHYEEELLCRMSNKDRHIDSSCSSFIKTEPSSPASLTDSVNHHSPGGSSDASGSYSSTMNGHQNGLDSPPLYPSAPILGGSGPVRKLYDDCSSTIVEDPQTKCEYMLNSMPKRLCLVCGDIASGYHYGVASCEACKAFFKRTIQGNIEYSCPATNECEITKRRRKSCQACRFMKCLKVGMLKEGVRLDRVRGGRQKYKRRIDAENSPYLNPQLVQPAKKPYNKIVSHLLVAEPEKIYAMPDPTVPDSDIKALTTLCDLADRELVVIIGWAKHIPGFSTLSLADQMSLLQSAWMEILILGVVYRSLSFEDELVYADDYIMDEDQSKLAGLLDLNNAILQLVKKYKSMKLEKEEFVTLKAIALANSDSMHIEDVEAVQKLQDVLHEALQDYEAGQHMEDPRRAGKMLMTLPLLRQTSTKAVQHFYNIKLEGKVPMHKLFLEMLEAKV
# Sequence of Transcriptional activator Myb (Homo sapiens) (P10242 whole entry, looked up): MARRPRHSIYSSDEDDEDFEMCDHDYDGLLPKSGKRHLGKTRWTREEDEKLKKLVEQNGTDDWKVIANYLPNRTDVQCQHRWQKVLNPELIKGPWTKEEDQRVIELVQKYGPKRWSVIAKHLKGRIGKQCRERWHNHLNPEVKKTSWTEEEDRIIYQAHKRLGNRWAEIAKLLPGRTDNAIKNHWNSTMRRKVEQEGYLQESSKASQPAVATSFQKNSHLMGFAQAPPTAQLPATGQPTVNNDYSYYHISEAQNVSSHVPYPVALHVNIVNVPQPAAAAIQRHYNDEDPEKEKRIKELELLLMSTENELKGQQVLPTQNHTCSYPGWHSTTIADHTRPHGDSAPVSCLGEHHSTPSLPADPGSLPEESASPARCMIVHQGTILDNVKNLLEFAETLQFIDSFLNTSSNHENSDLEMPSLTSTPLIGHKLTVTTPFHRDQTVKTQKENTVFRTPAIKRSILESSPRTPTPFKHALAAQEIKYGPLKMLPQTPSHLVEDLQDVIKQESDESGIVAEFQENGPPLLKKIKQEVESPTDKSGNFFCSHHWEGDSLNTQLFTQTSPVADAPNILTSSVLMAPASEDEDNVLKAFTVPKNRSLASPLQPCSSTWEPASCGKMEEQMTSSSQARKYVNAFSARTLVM
# Sequence of Steroid hormone receptor ERR1 (Homo sapiens) (P11474 whole entry, looked up, the tested form may be a part): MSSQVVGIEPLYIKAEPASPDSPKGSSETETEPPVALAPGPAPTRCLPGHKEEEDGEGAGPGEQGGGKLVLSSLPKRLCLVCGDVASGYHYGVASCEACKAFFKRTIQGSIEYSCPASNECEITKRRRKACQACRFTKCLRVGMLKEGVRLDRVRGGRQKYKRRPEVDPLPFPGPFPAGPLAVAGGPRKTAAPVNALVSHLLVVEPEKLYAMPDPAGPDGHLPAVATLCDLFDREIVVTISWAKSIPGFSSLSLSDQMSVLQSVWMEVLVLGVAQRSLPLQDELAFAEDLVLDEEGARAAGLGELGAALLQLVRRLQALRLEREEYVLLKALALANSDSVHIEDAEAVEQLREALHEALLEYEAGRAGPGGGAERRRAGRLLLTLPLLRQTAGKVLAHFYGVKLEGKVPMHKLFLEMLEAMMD
# Sequence of Nuclear receptor subfamily 4 group A member 2 (Homo sapiens) (P43354 whole entry, looked up, the tested form may be a part): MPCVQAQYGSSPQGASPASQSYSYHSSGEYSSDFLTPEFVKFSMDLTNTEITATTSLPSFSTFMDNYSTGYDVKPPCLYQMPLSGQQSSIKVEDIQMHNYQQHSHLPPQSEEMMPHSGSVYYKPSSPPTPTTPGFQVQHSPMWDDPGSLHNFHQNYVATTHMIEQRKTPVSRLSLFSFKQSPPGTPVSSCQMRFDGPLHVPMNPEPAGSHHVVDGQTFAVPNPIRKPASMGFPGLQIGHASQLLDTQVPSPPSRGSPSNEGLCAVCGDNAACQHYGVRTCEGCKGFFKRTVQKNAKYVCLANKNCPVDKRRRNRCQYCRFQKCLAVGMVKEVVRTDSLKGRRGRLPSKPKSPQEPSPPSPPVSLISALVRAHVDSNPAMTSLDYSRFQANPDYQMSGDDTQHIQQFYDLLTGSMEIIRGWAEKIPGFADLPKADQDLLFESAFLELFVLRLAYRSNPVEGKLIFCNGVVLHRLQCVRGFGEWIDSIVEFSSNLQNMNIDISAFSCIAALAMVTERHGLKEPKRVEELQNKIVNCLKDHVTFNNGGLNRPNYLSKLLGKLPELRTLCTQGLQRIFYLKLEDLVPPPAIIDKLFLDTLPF
# Sequence of Bile acid receptor (Homo sapiens) (Q96RI1 whole entry, looked up, the tested form may be a part): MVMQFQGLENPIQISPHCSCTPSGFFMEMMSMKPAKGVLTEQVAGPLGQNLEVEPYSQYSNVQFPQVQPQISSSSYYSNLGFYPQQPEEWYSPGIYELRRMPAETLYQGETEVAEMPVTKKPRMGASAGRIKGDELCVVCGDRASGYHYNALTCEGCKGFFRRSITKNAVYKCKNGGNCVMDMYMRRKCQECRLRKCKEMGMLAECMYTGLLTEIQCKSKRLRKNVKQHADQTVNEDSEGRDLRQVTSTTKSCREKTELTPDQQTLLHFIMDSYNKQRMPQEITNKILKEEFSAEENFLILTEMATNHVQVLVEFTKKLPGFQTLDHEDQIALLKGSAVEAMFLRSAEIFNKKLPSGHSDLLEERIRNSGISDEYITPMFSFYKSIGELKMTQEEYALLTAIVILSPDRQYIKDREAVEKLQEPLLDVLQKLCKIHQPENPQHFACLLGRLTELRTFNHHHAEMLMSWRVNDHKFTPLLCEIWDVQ
# Sequence of Nuclear receptor subfamily 1 group I member 3 (Homo sapiens) (Q14994 whole entry, looked up, the tested form may be a part): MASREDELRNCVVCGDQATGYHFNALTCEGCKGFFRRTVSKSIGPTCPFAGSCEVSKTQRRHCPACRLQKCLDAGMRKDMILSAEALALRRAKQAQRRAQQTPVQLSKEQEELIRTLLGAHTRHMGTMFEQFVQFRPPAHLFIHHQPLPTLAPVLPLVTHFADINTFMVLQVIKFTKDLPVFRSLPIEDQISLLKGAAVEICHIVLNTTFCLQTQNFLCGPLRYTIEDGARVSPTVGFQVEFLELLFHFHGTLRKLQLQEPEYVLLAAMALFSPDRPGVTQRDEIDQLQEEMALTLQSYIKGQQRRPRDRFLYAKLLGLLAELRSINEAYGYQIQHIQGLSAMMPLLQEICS
smiles,measurement,setting,value
Cc1cccc2c1ccc1ccccc12,outcome,[1],inactive
same,outcome,[2],inactive
same,outcome,[3],inactive
same,outcome,[4],inactive
same,outcome,[5],inactive
same,outcome,[6],inactive
same,outcome,[7],inactive
same,outcome,[8],inactive
same,outcome,[9],inactive
same,outcome,[10],inactive
same,outcome,[11],inactive
same,outcome,[12],inactive
CC1CNCC(C)O1 (stereo not given),outcome,[1],inactive
same,outcome,[2],inactive
same,outcome,[4],inactive
same,outcome,[13],inactive
same,outcome,[6],inactive
same,outcome,[14],inactive
same,outcome,[15],inactive
same,outcome,[16],inactive
same,outcome,[7],inactive
same,outcome,[17],inactive
same,outcome,[8],inactive
same,outcome,[10],inactive
same,outcome,[11],inactive
same,outcome,[12],inactive
CCCCCCCCC(C)=O,outcome,[1],inactive
same,outcome,[2],inactive
same,outcome,[4],inactive
same,outcome,[6],inactive
same,outcome,[14],inactive
same,outcome,[15],inactive
same,outcome,[16],inactive
same,outcome,[10],inactive
same,outcome,[12],inactive
CC1CCC(C(=O)O)CC1 (stereo not given),outcome,[1],inactive
same,outcome,[18],inactive
same,outcome,[3],inactive
same,outcome,[4],inactive
same,outcome,[5],inactive
same,outcome,[19],inactive
same,outcome,[6],inactive
same,outcome,[14],inactive
same,outcome,[15],inactive
same,outcome,[16],inactive
same,outcome,[7],inactive
same,outcome,[8],inactive
same,outcome,[10],inactive
same,outcome,[11],inactive
same,outcome,[12],inactive
Cc1cc(C(=C2C=CC(=Nc3ccc(S(=O)(=O)O)cc3)C=C2)c2ccc(Nc3ccc(S(=O)(=O)O)cc3)cc2)cc(S(=O)(=O)O)c1N,outcome,[1],inactive
same,outcome,[2],inactive
same,outcome,[3],inactive
same,outcome,[4],inactive
same,outcome,[6],inactive
same,outcome,[15],inactive
same,outcome,[16],inactive
same,outcome,[7],inactive
same,outcome,[8],inactive
same,outcome,[10],inactive
same,outcome,[11],inactive
same,outcome,[12],inactive
O=C(c1cc(O)c(O)c(O)c1)c1ccc(O)c(O)c1O,outcome,[1],inactive
same,outcome,[2],inactive
same,outcome,[19],inactive
same,outcome,[6],inactive
same,outcome,[14],inactive
same,outcome,[15],inactive
same,outcome,[7],inactive
same,outcome,[17],inactive
same,outcome,[8],inactive
same,outcome,[9],inactive
same,outcome,[10],inactive
same,outcome,[11],inactive
same,outcome,[12],inactive
C=CC(=O)OCCN(CC)CC,AC50,[1],62.9 µM (active)
same,outcome,[2],inactive
same,outcome,[5],inactive
same,outcome,[13],inactive
same,outcome,[14],inactive
same,outcome,[15],inactive
same,outcome,[16],inactive
same,outcome,[7],inactive
same,outcome,[8],inactive
same,outcome,[9],inactive
same,outcome,[10],inactive
same,outcome,[11],inactive
same,AC50,[12],27.4 µM (active)
CC[N+](CC)(CC)Cc1ccccc1,outcome,[1],inactive
same,outcome,[2],inactive
same,outcome,[3],inactive
same,outcome,[4],inactive
same,outcome,[19],inactive
same,outcome,[6],inactive
same,outcome,[14],inactive
same,outcome,[7],inactive
same,outcome,[17],inactive
same,outcome,[8],inactive
same,outcome,[10],inactive
same,outcome,[12],inactive
Cc1ccc(C(=O)c2ccccc2)cc1,outcome,[1],inactive
same,outcome,[2],inactive
same,outcome,[4],inactive
same,outcome,[13],inactive
same,outcome,[14],inactive
same,outcome,[7],inactive
same,outcome,[8],inactive
same,outcome,[10],inactive
same,outcome,[11],inactive
same,outcome,[12],inactive
CCOC(=O)CN[C@@H](C(=O)N1CC[C@H]1C(=O)NCc1ccc(/C(N)=N/O)cc1)C1CCCCC1,outcome,[1],inactive
same,outcome,[2],inactive
same,outcome,[3],inactive
same,outcome,[4],inactive
same,outcome,[13],inactive
same,outcome,[19],inactive
same,outcome,[6],inactive
same,outcome,[14],inactive
same,outcome,[16],inactive
same,outcome,[7],inactive
same,outcome,[17],inactive
same,outcome,[8],inactive
same,outcome,[10],inactive
same,outcome,[11],inactive
same,outcome,[12],inactive
